Experiment [1] can be described thus: Nuclear factor erythroid 2-related factor 2/antioxidant responsive element (Nrf2/ARE) small molecule agonists: qHTS cell viability counter screen in human keratinocytes (AID 1919968; active = well fitted curve in the direction sought with a large enough effect in the repeat runs; an effect the other way counts as inactive or inconclusive; note: nearly all actives have a fitted effect of over 55% in size; note: potency is the fitted concentration of half-maximal effect). The gist of the method: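 KeratinoSens cells (HaCaT keratinocytes stably carrying an ARE-luciferase reporter) were seeded at 1,500 cells/well and rested 5 h at 37 C/5% CO2. They were then exposed to compounds in DMSO for 23 h. Viability was read by CellTiter-Fluor fluorescence after 1 h.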
(In general: Quantitative high-throughput screening tests each substance at several concentrations.)

Experiment [2] is described as follows: Nuclear factor erythroid 2-related factor 2/antioxidant responsive element (Nrf2/ARE) small molecule agonists: luciferase reporter gene qHTS assay in human keratinocytes (AID 1919969). Note: nearly all actives have a fitted effect of over 35% in size. Note: potency is the fitted concentration of half-maximal effect. A general note: A reporter such as luciferase makes a cellular process visible.
For experiment [3], the target named is Gonadotropin-releasing hormone receptor (Homo sapiens) (UniProt P30968). Put plainly: Human gonadotropin-releasing hormone receptor (GnRHR) small molecule agonists, calcium flux assay in GnRHR-HEK293 cells (AID 1920063). Note: nearly all actives have a fitted effect of over 35% in size. Note: potency is the fitted concentration of half-maximal effect. In a few lines: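 HEK293 cells stably expressing human GnRHR were plated 18 h at 37 °C, loaded with calcium dye 1 h at 37 °C, then given compound in agonist mode; fluorescence (Ex/Em 480/540) read kinetically for 3 min at 1 s intervals.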
Gonadotropin-releasing hormone receptor (Homo sapiens), sequence (P30968 whole entry, looked up): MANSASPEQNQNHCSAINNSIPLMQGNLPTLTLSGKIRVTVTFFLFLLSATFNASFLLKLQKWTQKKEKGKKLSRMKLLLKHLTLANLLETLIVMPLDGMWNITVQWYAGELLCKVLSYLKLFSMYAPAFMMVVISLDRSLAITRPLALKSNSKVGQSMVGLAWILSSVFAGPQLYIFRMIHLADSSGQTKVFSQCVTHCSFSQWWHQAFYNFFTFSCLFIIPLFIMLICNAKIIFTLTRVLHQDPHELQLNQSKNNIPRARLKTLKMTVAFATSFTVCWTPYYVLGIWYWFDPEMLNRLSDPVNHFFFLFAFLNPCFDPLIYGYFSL

Experiment [4] in a line: G protein-coupled receptor (GPCR) small molecule agonists, calcium flux assay: HEK293 wild type cell line counter screen (AID 1920065). In a few lines: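 Cells were plated and cultured 18 h at 37 C/5% CO2, then loaded with calcium dye for 1 h at 37 C. Compounds in DMSO were pin-transferred in agonist mode, and fluorescence (Ex/Em 480/540) was read kinetically for 3 min at 1 s intervals.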
(In general: Calcium flux is commonly read through the fluorescence of an indicator in the cells.)

Experiment [5] can be described thus: p53 small molecule agonists, cell-based qHTS assay with rat liver microsomes (AID 1963578). In a few lines:
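Fluorescence from a beta-lactamase reporter under a p53 response element was measured after cells had been incubated 16 h at 37 C with test compound and rat liver microsomes plus NADPH (0.5 mg/mL final each).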

The target in experiment [6] is 5-hydroxytryptamine receptor 2A (Homo sapiens) (UniProt P28223). Kind of experiment: 5-hydroxytryptamine receptor 2A (HTR2A) small molecule antagonists, cell-based qHTS assay (AID 1963586). Note: nearly all actives have a fitted effect of over 45% in size. The gist of the method:
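Antagonist-mode intracellular calcium assay: DOI (4 nM) added after 5 min compound pre-incubation at room temperature to dye-loaded HTR2A-CHO cells. Fluorescence followed for 3 min, sampled every second.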

Experiment [7] has the same target. Kind of experiment: 5-hydroxytryptamine receptor 2A (HTR2A) small molecule agonists, cell-based qHTS assay (AID 1963587). Note: nearly all actives have a fitted effect of over 30% in size. Note: potency is the fitted concentration of half-maximal effect. In a few lines:
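CHO cells stably expressing human HTR2A, plated 18 h, loaded with calcium dye 1 h at 37 C. Agonist mode: compounds added and intracellular calcium fluorescence recorded kinetically for 2 min at 1 sec intervals.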

Experiment [8] concerns the target Muscarinic acetylcholine receptor M1 (Homo sapiens) (UniProt P11229). Kind of experiment: Cholinergic receptor muscarinic 1 (CHRM1) small molecule antagonists, cell-based qHTS assay (AID 1963588). Note: nearly all actives have a fitted effect of over 40% in size. In a few lines:
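CHRM1-CHO calcium-flux assay, antagonist mode. Cells were seeded 18 h, dye-loaded 1 h at 37 C and given compound for 5 min at RT, then acetylcholine was added at 50nM. FDSS fluorescence was read 3 min; 15 concentrations, three runs.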

Experiment [9] has the same target. Kind of experiment: Cholinergic receptor muscarinic 1 (CHRM1) small molecule agonists, cell-based qHTS assay (AID 1963589). Note: nearly all actives have a fitted effect of over 35% in size. The gist of the method: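 CHO cells stably expressing human CHRM1, seeded 18 h at 37 C/5% CO2, dye-loaded 1 h at 37 C, then given compound in agonist mode; intracellular calcium fluorescence read kinetically at 1 s intervals. Fifteen concentrations, three independent runs.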

Experiment [10] can be described thus: cAMP Responsive Elements (CRE) small molecule agonists, cell-based qHTS assay (AID 1963590). In a few lines: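 CRE-bla HEK 293T cells in DMEM with 10% dialyzed FBS, NEAA, pyruvate and 25 mM HEPES were plated 18 h at 37 C/5% CO2, then exposed to compounds in DMSO for 3 h before LiveBLAzer B/G FRET substrate addition.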
Experiment [11] in a line: cAMP Responsive Elements (CRE) small molecule antagonists, cell-based qHTS assay (AID 1963591; active = well fitted inhibition curve with a large enough effect in the signal ratio in the repeat runs, not every such curve was filed as active; the % refers to the signal ratio). The gist of the method:
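CRE-bla HEK293T cells were plated 18 h at 37 °C/5% CO2, pinned with compound in DMSO, then stimulated with NKH477 at 0.25 uM final for 3 h. LiveBLAzer B/G FRET substrate was added and plates incubated 2 h at room temperature.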

Experiment [12] concerns the target Beta-2 adrenergic receptor (Homo sapiens) (UniProt P07550). Put plainly: Adrenergic beta2 receptor (ADRB2) small molecule antagonists, cell-based qHTS assay (AID 1963592). Note: series mostly up to about 92 µM; nearly all actives have a fitted effect of over 50% in size. In a few lines:
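Cells (CHO, stable ADRB2 overexpression) incubated 18-20hr at 37C; compounds added from DMSO; agonist mix (1nM isoproterenol, 100uM IBMX, 25uM Ro-20-1724) added; 0.5hr RT; d2-cAMP and anti-cAMP-cryptate added; 1hr RT; 665/615 nm read.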

For experiment [13], the target named is D(2) dopamine receptor (Homo sapiens) (UniProt P14416). Put plainly: Dopamine D2 receptor (DRD2) small molecule agonists, cell-based qHTS assay (AID 1963594). Note: nearly all actives have a fitted effect of over 35% in size. The gist of the method:
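HEK293 cells stably expressing human DRD2, pre-treated with PDE inhibitor Ro20-1724 (0.1 mM final) and compound 10 min at room temperature, then stimulated with NKH477 (200nM […]) for 30 min. cAMP read by HTRF (665/620 nm).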

The target is the same in experiment [14]. Put plainly: Dopamine D2 receptor (DRD2) small molecule antagonists, cell-based qHTS assay (AID 1963595; active = well fitted inhibition curve with a large enough effect in the signal ratio in the repeat runs, with a control signal flat; the % refers to the signal ratio). The gist of the method: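 Cells were plated and grown for 24 h at 37 °C. Ro20-1724 (0.1 mM final) went in first, then compound for 10 min. NKH477 (200 nM) with quinpirole (12 nM) followed for 30 min at RT, then HTRF detection reagents for 1 h.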
Experiment [15] addresses KiSS-1 receptor (Homo sapiens) (UniProt Q969F8). Put plainly: Human kisspeptin (KISS1R) small molecule agonists, calcium flux assay in KISS1R-HEK293 cells (AID 1920064; active = well fitted curve in the direction sought with a large enough effect in the repeat runs; an effect the other way counts as inactive or inconclusive). In a few lines: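 HEK293 cells stably expressing human KISS1R were plated 18 h at 37 °C, loaded with calcium dye for 1 h at 37 °C, then given compound by pin tool. Fluorescence (Ex/Em 480/540) was read kinetically for 3 min.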

Experiment [16] in a line: p53 small molecule agonists, cell-based qHTS assay with human liver microsomes: qHTS cell viability counter screen (AID 1963579). Note: nearly all actives have a fitted effect of over 45% in size. In a few lines:
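Seed p53RE-bla cells at 4,000 per well; incubate 5 h at 37 C; add compound, human liver microsomes and NADPH; incubate 16 h at 37 C; add CellTiter-Glo; after 30 min at room temperature, read luminescence.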

Experiment [17] is described as follows: p53 small molecule agonists, cell-based qHTS assay with rat liver microsomes: qHTS cell viability counter screen (AID 1963580). Note: nearly all actives have a fitted effect of over 45% in size. The gist of the method: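 p53RE-bla HCT-116 cells were exposed 16 h at 37 C to compounds with rat liver microsomes (0.5 mg/mL) and NADPH (0.5 mg/mL). Viability was measured in the same wells as ATP content by CellTiter-Glo luminescence.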

The nature of experiment [18]: p53 small molecule agonists, cell-based qHTS assay: qHTS cell viability counter screen (AID 1963581). Note: nearly all actives have a fitted effect of over 45% in size. In a few lines:
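p53RE-bla HCT-116 cells were exposed to compounds for 16 h at 37 C; after the beta-lactamase FRET read in the same wells, CellTiter-Glo was added and luminescence (intracellular ATP) read after 30 min at room temperature.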

Experiment [19] addresses Beta-2 adrenergic receptor (Homo sapiens) (UniProt P07550). Put plainly: Adrenergic beta2 receptor (ADRB2) small molecule agonists, cell-based qHTS assay (AID 1963593).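 Note: CHO cells stably overexpressing human ADRB2.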 In a few lines:
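CHO cells stably over-expressing ADRB2 were plated overnight at 37C, then dosed with compounds plus a stimulation mix containing 100uM IBMX and 25uM Ro-20-1724 for 0.5hr at room temperature. cAMP was measured by HTRF competition, 1hr.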

Experiment [20] is described as follows: p53 small molecule agonists, cell-based qHTS assay (AID 1963582; active = well fitted activation curve with a large enough effect in the signal ratio in the repeat runs, not every such curve was filed as active; the % refers to the signal ratio). The gist of the method: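 p53RE-bla beta-lactamase reporter cells rested 5 h at 37 C/5% CO2, then received compounds in DMSO by pin transfer and were incubated 16 h at 37 C. LiveBLAzer B/G FRET substrate was loaded for 2 h at room temperature before fluorescence reading.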

SMILES strings stand for the structures. Inconclusive results are not listed. Calls of active or inactive are those of the source. Unless noted, calls come from the whole dose curve.

Muscarinic acetylcholine receptor M1 (Homo sapiens), sequence (P11229 whole entry, looked up): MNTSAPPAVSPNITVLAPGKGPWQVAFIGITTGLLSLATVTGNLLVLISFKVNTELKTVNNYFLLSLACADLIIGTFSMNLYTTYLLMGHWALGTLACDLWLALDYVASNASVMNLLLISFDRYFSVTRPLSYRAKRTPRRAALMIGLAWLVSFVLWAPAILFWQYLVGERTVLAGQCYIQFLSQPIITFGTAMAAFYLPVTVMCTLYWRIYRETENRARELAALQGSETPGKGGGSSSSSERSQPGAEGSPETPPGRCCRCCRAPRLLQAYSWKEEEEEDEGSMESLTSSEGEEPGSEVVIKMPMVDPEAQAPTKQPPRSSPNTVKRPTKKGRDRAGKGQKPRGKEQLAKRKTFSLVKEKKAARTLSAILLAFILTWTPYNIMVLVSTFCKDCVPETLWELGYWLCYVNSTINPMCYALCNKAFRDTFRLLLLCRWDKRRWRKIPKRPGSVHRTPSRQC
D(2) dopamine receptor (Homo sapiens), sequence (P14416 whole entry, looked up): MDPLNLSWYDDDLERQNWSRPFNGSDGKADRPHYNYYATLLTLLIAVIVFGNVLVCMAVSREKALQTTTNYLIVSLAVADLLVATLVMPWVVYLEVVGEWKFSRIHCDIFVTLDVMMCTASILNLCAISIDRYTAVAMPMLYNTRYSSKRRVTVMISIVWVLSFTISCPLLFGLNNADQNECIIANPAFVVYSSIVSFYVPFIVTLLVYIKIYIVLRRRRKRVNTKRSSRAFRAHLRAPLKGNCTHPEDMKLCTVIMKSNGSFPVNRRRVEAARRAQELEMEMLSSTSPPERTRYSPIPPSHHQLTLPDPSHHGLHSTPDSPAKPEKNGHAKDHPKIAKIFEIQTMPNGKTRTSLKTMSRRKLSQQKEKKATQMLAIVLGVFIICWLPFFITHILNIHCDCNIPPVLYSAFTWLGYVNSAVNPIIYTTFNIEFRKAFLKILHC
KiSS-1 receptor (Homo sapiens), sequence (Q969F8 whole entry, looked up): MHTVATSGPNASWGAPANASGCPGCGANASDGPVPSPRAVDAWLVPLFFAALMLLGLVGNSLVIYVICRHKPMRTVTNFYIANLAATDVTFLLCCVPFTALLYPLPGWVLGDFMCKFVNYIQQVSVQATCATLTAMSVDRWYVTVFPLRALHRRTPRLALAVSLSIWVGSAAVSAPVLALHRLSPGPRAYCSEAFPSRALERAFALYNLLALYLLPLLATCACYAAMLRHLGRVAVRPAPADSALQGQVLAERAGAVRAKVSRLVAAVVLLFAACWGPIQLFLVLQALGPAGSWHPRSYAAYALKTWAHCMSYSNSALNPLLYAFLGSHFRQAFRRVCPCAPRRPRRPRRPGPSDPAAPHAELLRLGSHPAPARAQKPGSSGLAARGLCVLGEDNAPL
5-hydroxytryptamine receptor 2A (Homo sapiens), sequence (P28223 whole entry, looked up): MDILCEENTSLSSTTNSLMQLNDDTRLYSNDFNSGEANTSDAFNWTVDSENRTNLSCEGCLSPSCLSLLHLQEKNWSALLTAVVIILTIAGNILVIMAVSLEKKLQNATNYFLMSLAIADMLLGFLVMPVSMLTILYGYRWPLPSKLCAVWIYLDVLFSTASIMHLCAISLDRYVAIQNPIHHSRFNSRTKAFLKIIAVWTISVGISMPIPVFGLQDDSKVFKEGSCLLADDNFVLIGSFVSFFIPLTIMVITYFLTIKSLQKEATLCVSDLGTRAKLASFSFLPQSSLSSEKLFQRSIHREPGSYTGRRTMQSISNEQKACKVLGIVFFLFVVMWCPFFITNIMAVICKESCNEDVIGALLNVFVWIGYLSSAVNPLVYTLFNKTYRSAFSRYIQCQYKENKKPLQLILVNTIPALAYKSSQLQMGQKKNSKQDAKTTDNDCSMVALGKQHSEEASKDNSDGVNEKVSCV
Beta-2 adrenergic receptor (Homo sapiens), sequence (P07550 whole entry, looked up): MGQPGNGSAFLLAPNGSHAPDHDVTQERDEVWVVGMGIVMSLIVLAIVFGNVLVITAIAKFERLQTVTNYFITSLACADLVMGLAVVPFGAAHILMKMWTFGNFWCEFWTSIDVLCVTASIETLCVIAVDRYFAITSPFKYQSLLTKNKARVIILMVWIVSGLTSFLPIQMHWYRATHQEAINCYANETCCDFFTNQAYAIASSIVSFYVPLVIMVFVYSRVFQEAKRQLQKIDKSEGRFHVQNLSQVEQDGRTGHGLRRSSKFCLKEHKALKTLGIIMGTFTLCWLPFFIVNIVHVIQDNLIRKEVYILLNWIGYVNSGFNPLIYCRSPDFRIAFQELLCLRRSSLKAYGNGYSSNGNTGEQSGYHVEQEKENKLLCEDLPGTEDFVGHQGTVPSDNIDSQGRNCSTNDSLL

As to `COC(=O)Nc1nc2ccc(C(=O)C3CC3)cc2[nH]1`, the Potency entry in [1], in experiment [3], in experiment [4], in [5], in experiment [6] and in [7] was “inactive” each time. Moreover, the Potency entry in experiment [8], in [9], in experiment [10], in experiment [11], in [12] and in experiment [13] was “inactive” in each case. Moreover, the Potency entry in experiment [14] was “inactive”. The Potency in experiment [2] is 8.41 µM (active).

Consider `CCOC(=O)c1ccc(C#Cc2ccc3c(c2)C(C)(C)CCS3)nc1`, for which the Potency result in experiment [1], in experiment [2], in experiment [3], in [15], in experiment [16] and in [17] was “inactive” throughout. The Potency entry in experiment [18], in [6], in experiment [7], in experiment [8], in experiment [12] and in experiment [19] was “inactive” throughout. Further, the Potency entry in [13] and in [14] was “inactive” each time.

Regarding `CCCOc1sc(C(=O)N2CCC(c3cc(CN)ccc3F)CC2)c(C)c1Br`, the Potency in experiment [1] is 17.7 µM (active); in experiment [3], 35.7 µM (active); in [7], 50.4 µM (active). For the same molecule, the Potency entry in experiment [2], in experiment [4], in [5], in experiment [6], in experiment [8] and in experiment [13] was “inactive” throughout.

As to `O=C(Cl)c1ccc(F)c(Cl)c1`, the Potency result in [1], in experiment [2], in [3], in experiment [4], in experiment [5] and in [16] was “inactive” each time. Besides, the Potency result in experiment [17], in [18], in experiment [20], in [6], in [7] and in [8] was “inactive” each time. Besides, the Potency entry in [9], in experiment [10], in [11], in experiment [12], in [13] and in [14] was “inactive” each time.

Consider `Cc1ccc(C(C)C)cc2c(C)ccc1-2`, for which the Potency entry in experiment [1], in experiment [2], in experiment [3], in experiment [15], in experiment [16] and in experiment [17] was “inactive” throughout. Besides, the Potency entry in experiment [18], in experiment [6], in experiment [7], in [9], in experiment [10] and in [11] was “inactive” throughout. For the same molecule, the Potency result in [12], in experiment [13] and in experiment [14] was “inactive” in each case.

On to `O=S(=O)(O)SSS(=O)(=O)O`, for which the Potency result in experiment [1], in experiment [2], in experiment [3], in experiment [15], in experiment [16] and in experiment [17] was “inactive” each time. The Potency entry in [18], in [6], in experiment [7], in [8], in [9] and in [10] was “inactive” throughout. For the same molecule, the Potency result in experiment [11], in experiment [12], in [19], in [13] and in [14] was “inactive” each time.

Take `COc1nc(C)nc(Cl)c1NC1=NCCN1`: the Potency result in experiment [1], in [2], in [3], in [15], in experiment [16] and in [17] was “inactive” in each case. The Potency result in [10], in experiment [12], in [19], in [13] and in [14] was “inactive” throughout.

For the molecule `O=C1CCc2cc(OCCCCc3nnnn3C3CCCCC3)ccc2N1`, the Potency entry in experiment [1], in experiment [2], in [3], in [15], in experiment [16] and in experiment [17] was “inactive” in each case. Besides, the Potency entry in [12], in experiment [19] and in experiment [13] was “inactive” throughout.

In the case of `C=CC(=O)[O-].C=CC(=O)[O-].[Zn+2]`, the Potency result in experiment [1], in experiment [2], in experiment [3], in experiment [4], in experiment [5] and in experiment [16] was “inactive” throughout. Also, the Potency result in experiment [17], in experiment [18], in experiment [20], in experiment [7], in experiment [8] and in experiment [9] was “inactive” in each case. Also, the Potency result in [10], in experiment [11], in experiment [12], in experiment [19], in [13] and in experiment [14] was “inactive” in each case.

Source of the values: PubChem BioAssay (Tox21).
